Source: PubChem BioAssay
HTT promoter inh – inhibitors of huntingtin promoter activity; HEK293 HTT promoter firefly luciferase reporter, 24 h; 0.93% of 48,000 active; Potency, µM (series often up to 57.5 µM), inactives show top-dose activity change, negative = inhibition, most hits filed as inhibitors; note: nearly all actives have a fitted effect of over 50% in size
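Firefly luciferase readout (Dual-Glo, 10 min RT) after 24 h, 37 °C compound exposure (final up to 57.5 uM) of HEK293 reporter cells cultured 24 h beforehand; PTC124 at 50 uM final as control inhibitor; activity scaled vehicle 0%, zero RLU -100%.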
S16 viability – cytotoxicity in S16 Pmp22-F2sN Schwann cells. S16 Pmp22-F2sN Schwann cells viability, CellTiter-Glo, 24 h. Potency, µM (top dose mostly 57.5 µM), without a hit: top-dose activity change, negative = cytotoxicity, hits mostly cytotoxic. 0.48% of 43,000 active. AID 1508642; note: % is set by controls: 0 for no effect and ±100 for the full control effect; nearly all actives have a fitted effect of over 65% in size
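Rat S16 Schwann reporter line, 24 h treatment with library compounds delivered at 23 nL per well. Cell viability by CellTiter-Glo luminescence.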
mTORC1 inh – mTORC1 pathway inhibition measured by phospho-rpS6; Tsc2-/- p53-/- MEF, phospho-rpS6 immunofluorescence/PI, 24 h; 0.78% of 44,000 active; Potency, µM (doses to about 38.3 µM), for the others: top-dose activity change, negative = inhibition, actives largely listed as inhibitors;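 note: plate controls were DMSO for no effect and rapamycin for full effect; nearly all actives have a fitted effect of over 50% in size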
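Plate MEFs (Tsc2-/-, p53-/-, empty vector) in DMEM/10% FBS; after 24 h add compound, incubate 24 h at 37 degree Celsius; fix in PFA/TX-100, block, stain phospho-rpS6 and 10 uM PI; scan at 488 nm; report % positive cells.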
PMP22 txn prim – modulates PMP22 transcription in S16 Schwann cells. S16 Pmp22-F2sN Schwann cells (luciferase reporters placed in the Pmp22 gene), FLuc/NLuc coincidence luminescence, 24 h. Potency, µM (top dose mostly 57.5 µM), for inactives: top-dose activity change, negative = inhibition, most hits filed as inhibitors. 2% of 43,000 active; active = clear falling dose curves in both reporters; inconclusive = both reporters move, but less clearly or upward; inactive = either reporter flat; the % is the NLuc reporter signal; note: % is set by controls: 0 for no effect and ±100 for the full control effect
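Schwann cells carrying the coincidence reporter were exposed to library compounds for 24 h at 37C, then lysed and read for FLuc and, after quenching, NLuc luminescence on a CCD imager.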
HTT-AS promoter – activators of huntingtin-antisense promoter activity | 0.24% of 48,000 active | HEK293 HTT-AS promoter firefly luciferase reporter, 24 h; response scale: percent change from vehicle, -100% = no light | Potency, µM (doses to about 57.5 µM), inactives show at the highest dose activity change, positive = activation, actives largely listed as activators | AID 1508624; note: nearly all actives have a fitted effect of over 55% in size
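Firefly luciferase signal from promoter-reporter HEK293 cells was scaled between vehicle (0%) and zero RLU (-100%). Compounds were tested at final concentrations of up to 57.5 uM over 24 h at 37 degrees C. PTC124 at 50 uM final served as control inhibitor.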
Numbers without * were called inactive; u = inconclusive; x = no result given; [ ] = remark or other dose. Rows were chosen to be rich in hits. Some 3.6% of all compounds tested hit in one or more screens of this group. Unless noted, calls come from the whole dose curve; as a rule, active = well fitted curve in the direction sought with a large enough effect; inconclusive = small, poorly fitted or top-dose-only effect, or another doubt; inactive = no such curve, though single readings can be large; an effect the other way counts as inactive or inconclusive. Potency is the fitted concentration of half-maximal effect.

SMILES	HTT promoter inh	S16 viability	mTORC1 inh	PMP22 txn prim	HTT-AS promoter
O=C(Cn1c(=O)n(Cc2ccc3c(c2)OCO3)c(=O)c2ccc(C(=O)NC3CCCCC3)cc21)Nc1ccccc1F	-18%	-2%	u	u	-18%
C[C@@]12O[C@@H](C[C@]1(O)CO)n1c3ccccc3c3c4c(c5c6ccccc6n2c5c31)CNC4=O	u	x	x	x	-50%
Cc1ccc2nc(N(Cc3cccnc3)C(=O)CCS(=O)(=O)c3ccccc3)sc2c1	8%	18µM*	-5%	u	16%
Cc1ccc(Nc2nc3nonc3nc2Nc2cccc(C(F)(F)F)c2)cc1Cl	1.3µM*	11µM*	u	7.6µM*	-91%
Cc1ccc(NC(=O)C2CCCN2S(=O)(=O)c2ccc3c(c2)n(C)c(=O)c(=O)n3C)cc1 (stereo not drawn)	-14%	-1%	-12%	7%	-6%
Cc1ccc(-c2noc(CCCC(=O)NCc3ccco3)n2)cc1	3.5µM*	-3%	u	-17%	-61%
CCSc1ncc(Cl)c(C(=O)Nc2c(C(=O)Nc3cccc(C)c3)oc3ccccc23)n1	-5%	1%	-3%	-11%	-2%
Cc1ccc(CNC(=O)c2nc(SCc3cccc(C)c3)ncc2Cl)cc1	u	-18%	2%	-19%	-25%
CCOc1ccc(S(=O)(=O)NCC(c2ccco2)S(=O)(=O)c2cccs2)cc1 (stereo not drawn)	u	u	1%	u	-10%
CCOC(=O)C1CCN(C(=O)Cn2nc(CC)n3c(cc4sccc43)c2=O)CC1	2.8µM*	-8%	0%	-17%	-78%
Cc1ccc(CNC(=O)c2cn(C)c3ccc(S(=O)(=O)N(C)C4CCCCC4)cc3c2=O)cc1	-12%[11.5 µM]	1%	-3%	-25%	-5%
CN(C)c1ccc(Nc2nc(N)n(C(=O)c3c(F)cccc3F)n2)cc1	21%	x	x	x	24µM*
CC=C1NC(=O)[C@H]2CSSCCC=C[C@H](CC(=O)N[C@H](C(C)C)C(=O)N2)OC(=O)[C@H](C(C)C)NC1=O	20%	x	x	x	u
Cn1nc(-c2ccc(C(=O)Nc3ccc(OC(F)(F)F)cc3)cc2)c2ccccc2c1=O	10µM*	u	2%	u	-47%
COc1ccc(-c2n[nH]c3c2C(c2ccc(O)cc2)N(c2ccc(Br)cc2)C3=O)cc1 (stereo not drawn)	u	u	15µM*	u	-60%
CCc1ccc(NC(=O)c2ccc(F)c(S(=O)(=O)N3CCc4ccccc4C3)c2)cc1	25µM*	-21%	-4%	-21%	-20%
CCOc1ccc(CNC(=O)C2CCN(c3nnc(-n4c(C)ccc4C)s3)CC2)cc1	14µM*	-11%	-11%	u	-41%
CCOC(=O)c1c(NC(=O)COc2ccccc2)sc(C(C)=O)c1C	-8%	20%	-1%	-8%	-13%
COc1cc(C=CC(=O)CC(=O)C=Cc2ccc(O)c(OC)c2)ccc1O	u	x	x	x	-56%[116 µM]
Oc1ccc(NCc2ccc(OCc3ccccc3)cc2)cc1	-23%	10µM*	15µM*	4.6µM*	14%
COc1ccc(CN2CCc3c(c(=O)n4ncc(C(=O)N5CCN(c6ccc(F)cc6)CC5)c4n3C)C2)cc1	13µM*	-30%	3%	u	-51%
O=C(NC1CCCCC1)/C(=C/c1ccc(Cl)cc1)NC(=O)c1ccccc1	10%	u	15µM*	u	-10%
CCc1ccc(S(=O)(=O)c2nnn3c2nc(N(C)Cc2ccccc2)c2cc(Cl)ccc23)cc1	-10%	10%	-5%	2%	16%
COc1ccc(CNc2oc(-c3ccc(COc4ccccc4C)o3)nc2C#N)cc1	20µM*	-12%	0%	u	-64%
Oc1ccc(NCc2ccc(OCc3ccccc3Cl)cc2)cc1	0%	u	16µM*	u	-3%
SMILES	HTT promoter inh	S16 viability	mTORC1 inh	PMP22 txn prim	HTT-AS promoter
O=C(Nc1ccc2oc(-c3cccnc3)nc2c1)c1ccc(-c2cccc(OC(F)(F)F)c2)o1	u	8%	u	-13%	-25%
CNc1nc(-c2ccc3c(N)n[nH]c3c2)cc(N2C[C@@H](C(=O)NC3CCCCC3)CC[C@@H]2C)n1	-18%	x	x	x	-26%
Cc1ccccc1CN1C(=O)C(O)(CC(=O)c2ccccc2)c2cc(Cl)ccc21 (stereo not drawn)	u	u	12µM*	u	-32%
CCOC(=O)N1c2ccc(C(F)(F)F)cc2[C@@H](N(Cc2cc(C(F)(F)F)cc(C(F)(F)F)c2)C(=O)OC)C[C@H]1CC	-31%	x	x	x	-12%
Cc1ccccc1OCC(=O)Nc1ccccc1C(=O)OCc1cc(=O)n2c(C)csc2n1	2.2µM*	-13%	7%	u	-47%
Cc1nn(C(C)C(=O)NC2CCCCC2)c(=O)c2c1sc1ccccc12 (stereo not drawn)	-6%	7%	1µM*	40%	-5%
Cc1ccccc1-c1nnc(C2CCN(S(=O)(=O)c3ccc(Cl)cc3)CC2)o1	16µM*	u	0%	u	-54%
CCCNc1ncnc2onc(C)c12	-24%	u	-3%	0%	-21%
NC(N)=Nc1nc(CSCCC(N)=NS(N)(=O)=O)cs1	19%	x	x	x	-27%
Cc1cc(N2CCOCC2)cc2[nH]c(-c3c(NC[C@@H](O)c4cccc(Cl)c4)cc[nH]c3=O)nc12	u	x	x	x	-39%
CCCN(c1ccccc1CC)S(=O)(=O)c1ccc2c(c1)CC(C)N2C(=O)C1CC1 (stereo not drawn)	22µM*	-23%	-18%	u	-58%
Cc1ccc(C(=O)NCC(c2ccc3c(c2)OCO3)N2CCN(c3ccc(F)cc3)CC2)cc1 (stereo not drawn)	22µM*	8%	5%	-11%	-40%
N#CNC(=NCCCCCCOc1ccc(Cl)cc1)Nc1ccncc1	u	x	x	x	-44%
CN[C@@H]1CN(c2ccc3c(=O)c(C(=O)O)cn(-c4nccs4)c3n2)C[C@@H]1OC	u	x	x	x	-34%[25.1 µM]
CN(C)Cc1c(C(=O)NCCOc2ccc(C(=O)NO)cc2)oc2ccccc12	278%	x	x	x	u
O=C1CC(c2ccc(Cl)cc2)c2cc3c(cc2N1)OCCO3 (stereo not drawn)	u	-7%	-3%	u	-29%
C[C@@H]1[C@H](C)CC[C@]2(C(=O)O)CC[C@]3(C)C(=CC[C@@H]4[C@@]5(C)CC[C@H](O)C(C)(C)[C@H]5CC[C@]43C)[C@@H]12	-12%[116 µM]	x	x	x	-19%[116 µM]
CCN1CCC(N(Cc2ccc(F)cc2)C(=O)Nc2ccc(C)c(F)c2)CC1	-10%	8%	16µM*	17%	-8%
